Sampled rows, rich in hits. Any-hit rate of the full collection: about 21%.
Gal4-VP16 FLuc = VP16 counterscreen qHTS for inhibitors of ROR gamma transcriptional activity | AID 2546, 2010 | actives 3.5% (n = 310,000) | Potency, µM (doses to about 53.6 µM), actives largely listed as inhibitors | Drosophila S2 Gal4-VP16 UAS-luciferase, luminescence, 20 h;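 note: Gal4-VP16 expression switched on by copper sulfate through the metallothionein promoter; nearly all actives have a fitted effect of over 50% in size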
TDP1 cell noCPT = qHTS for Inhibitors of human tyrosyl-DNA phosphodiesterase 1 (TDP1): qHTS in cells in absence of CPT; AID 686978, 2013; actives 15% (n = 420,000); DT40 Tdp1-/- hTDP1 cells, no CPT, ATP luminescence, 48 h; Potency, µM (highest dose often 46.2 µM), actives largely listed as inhibitors; note: nearly all actives have a fitted effect of over 55% in size
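Compound effects on proliferation are scored in DT40 Tdp1-/-;hTDP1 cells in the absence of CPT. ATP levels (CellTiter-Glo luminescence) are recorded after a ≥48 hr, 37 °C incubation.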
IL-1B inflam inh = qHTS for Inhibitors of Inflammasome Signaling: IL-1-beta AlphaLISA Primary Screen; THP-1 LPS/ATP IL-1B secretion, AlphaLISA, 16 h; hits give low values; activity change, % at 57.5 µM; actives 4.7% (n = 360,000); in the data active = activity change below about -50%; inconclusive = mostly about -30% to -49%
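THP-1 cells pretreated 1 hr with compounds (up to 57.5 uM final), then stimulated with LPS (250 ng/mL final) plus ATP (1.25 mM final); secreted IL-1B measured by AlphaLISA after 16 hr, decreased signal indicating inhibition.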
TDP1 cell CPT = qHTS for Inhibitors of human tyrosyl-DNA phosphodiesterase 1 (TDP1): qHTS in cells in presence of CPT; chicken DT40 Tdp1-/-;hTDP1 cells + 20 nM CPT, ATP luminescence, 48 h; Potency, µM (titrated, usually from 46.2 µM), actives largely listed as inhibitors; AID 686979, 2013; actives 12% (n = 420,000); note: nearly all actives have a fitted effect of over 55% in size
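Cell growth measured by CellTiter-Glo luminescence after a minimum 48 h, 37 C compound exposure with 20 nM CPT in Tdp1-knockout DT40 cells stably expressing hTDP1, seeded 400/well; qHTS titration format.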
ELG1 DNA repair = qHTS screen for small molecules that inhibit ELG1-dependent DNA repair in human embryonic kidney (HEK293T) cells expressing luciferase-tagged ELG1. HEK293T ELG1-luciferase reporter, luminescence, 16 h; DNA damage induced by 5-fluorouridine. Potency, µM (titrated, usually from 46.1 µM), most hits filed as inhibitors. actives 2.3% (n = 330,000). AID 504467, 2011; note: nearly all actives have a fitted effect of over 55% in size
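Cells (2,000 per well) received 5-fluorouridine plus test compound or DMSO and were incubated 16 hr at 37 °C, 5% CO2. Luciferase activity was read by luminescence 30 min after ONE-Glo addition; signal suppression marked inhibition of damage-induced ELG1 function.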
RORgamma inh = qHTS for inhibitors of ROR gamma transcriptional activity; Nuclear receptor ROR-gamma (Mus musculus), P51450; Drosophila S2 Gal4-RORgamma UAS-luciferase reporter, 20 h; Potency, µM (doses to about 53.6 µM), most hits filed as inhibitors; actives 5.4% (n = 310,000); AID 2551, 2010; note: nearly all actives have a fitted effect of over 60% in size
Target sequence (P51450 whole entry, looked up, the tested form may be a part): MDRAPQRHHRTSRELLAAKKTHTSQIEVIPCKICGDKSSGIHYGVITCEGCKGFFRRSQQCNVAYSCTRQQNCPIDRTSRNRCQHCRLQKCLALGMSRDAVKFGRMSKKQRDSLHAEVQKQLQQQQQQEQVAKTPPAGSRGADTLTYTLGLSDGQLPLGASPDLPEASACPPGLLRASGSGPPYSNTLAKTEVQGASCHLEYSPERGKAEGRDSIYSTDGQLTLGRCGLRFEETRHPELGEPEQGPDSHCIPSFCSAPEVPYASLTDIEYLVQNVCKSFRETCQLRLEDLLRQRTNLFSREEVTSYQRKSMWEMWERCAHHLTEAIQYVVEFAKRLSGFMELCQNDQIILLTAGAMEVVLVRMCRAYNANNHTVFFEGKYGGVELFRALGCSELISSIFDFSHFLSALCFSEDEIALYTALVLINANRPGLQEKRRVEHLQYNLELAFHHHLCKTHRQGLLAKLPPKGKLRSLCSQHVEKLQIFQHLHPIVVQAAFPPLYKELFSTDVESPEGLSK
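Drosophila Schneider cells stably carrying a metallothionein-driven Gal4 DBD–ROR gamma fusion and a UAS-Photinus luciferase reporter were exposed to compound for 1 hr, then induced with copper sulfate (700 uM final) for 20 hr at ambient temperature before luminescence reading.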
Of the large screens only hits and unclear results are named; the others gave an inactive call. Unless noted, calls come from the whole dose curve; as a rule, active = well fitted curve in the direction sought with a large enough effect; inconclusive = small, poorly fitted or top-dose-only effect, or another doubt; inactive = no such curve, though single readings can be large; an effect the other way counts as inactive or inconclusive.

Cc1cccc(CS(=O)(=O)CC2Nc3ccc(C(=O)NCc4ccccc4)cc3NC2=O)c1 (stereo unspecified)	TDP1 cell noCPT 6.5µM, TDP1 cell CPT 12µM (no result: Gal4-VP16 FLuc, IL-1B inflam inh, ELG1 DNA repair, RORgamma inh)
Cn1c(=O)c(/C=C/c2ccc(F)cc2)nc2ccccc21	TDP1 cell noCPT 23µM, TDP1 cell CPT inconclusive, ELG1 DNA repair inconclusive
O=C(NCCCN1CCOCC1)c1ccc2c(c1)N(Cc1cccc(Cl)c1)C(=O)c1ccccc1S2	TDP1 cell noCPT 23µM, TDP1 cell CPT inconclusive (no result: Gal4-VP16 FLuc, IL-1B inflam inh, ELG1 DNA repair, RORgamma inh)
COc1ccc(NC(=O)C2CCC2)cc1S(=O)(=O)N1CCOCC1	none (no result: Gal4-VP16 FLuc, RORgamma inh)
CN(C)c1ccc(CN(CC2CCCO2)C(=O)COc2ccccc2Cl)cc1 (stereo unspecified)	TDP1 cell noCPT 18.4µM, TDP1 cell CPT inconclusive (no result: Gal4-VP16 FLuc, IL-1B inflam inh, ELG1 DNA repair, RORgamma inh)
Cc1ccc2c(c1)c1c3n2CCCN(Cc2ccccc2)C3CCC1 (stereo unspecified)	TDP1 cell noCPT inconclusive, TDP1 cell CPT inconclusive
CCN(C(=O)COC(=O)c1oc2ccc(OC)cc2c1C)C1CCS(=O)(=O)C1 (stereo unspecified)	none (no result: Gal4-VP16 FLuc, RORgamma inh)
Cc1ccc(C(NC(=O)C2CCN(Cc3ccc(Oc4ccccc4)cc3)CC2)c2ccccn2)cc1 (stereo unspecified)	TDP1 cell noCPT 23µM, TDP1 cell CPT inconclusive (no result: Gal4-VP16 FLuc, IL-1B inflam inh, ELG1 DNA repair, RORgamma inh)
O=C(O)CNc1nc(-c2ccccc2)c2cc([N+](=O)[O-])ccc2n1	TDP1 cell noCPT inconclusive, TDP1 cell CPT inconclusive
CCCNC(=O)Cn1nc(C)c2c(C)n(-c3ccccc3)nc2c1=O	none (no result: Gal4-VP16 FLuc, IL-1B inflam inh, ELG1 DNA repair, RORgamma inh)
CSc1ccccc1OCc1cc(C(=O)NCC(C)Oc2cccnc2)no1 (stereo unspecified)	TDP1 cell noCPT 16µM, TDP1 cell CPT inconclusive (no result: Gal4-VP16 FLuc, ELG1 DNA repair, RORgamma inh)
Cn1c(=O)c2c(nc(NCCNC(=O)c3ccco3)n2Cc2ccccc2Cl)n(C)c1=O	TDP1 cell noCPT inconclusive
O=C(NN=Cc1cccc(O)c1O)c1ccccc1	TDP1 cell noCPT 4.6µM, TDP1 cell CPT 2.6µM (no result: Gal4-VP16 FLuc, ELG1 DNA repair, RORgamma inh)
CCCCCCCCN1C(=O)[C@H](CC(=O)N2CCN(C(=O)OCC)CC2)C[C@@]2(C(=O)OCC)CCCC=C12	TDP1 cell noCPT inconclusive, TDP1 cell CPT 16.4µM (no result: Gal4-VP16 FLuc, ELG1 DNA repair, RORgamma inh)
CC1CN(S(=O)(=O)c2cccc(C(=O)OCC(=O)c3cccs3)c2)CC(C)O1 (stereo unspecified)	none
Cc1ccccc1N(CC(=O)NCCSc1ccccn1)S(=O)(=O)c1ccccc1	TDP1 cell noCPT inconclusive, ELG1 DNA repair inconclusive
O=C(Nc1c2c(nn1-c1cccc(Cl)c1)CS(=O)(=O)C2)c1ccc2c(c1)OCO2	none
O=C(N/N=C/c1cc([N+](=O)[O-])ccc1O)c1ccncc1	TDP1 cell noCPT inconclusive, TDP1 cell CPT inconclusive, ELG1 DNA repair inconclusive, RORgamma inh inconclusive
COc1ccc(NC(=O)c2oc3ccccc3c2NC(=O)c2ccco2)cc1	TDP1 cell noCPT 18µM, TDP1 cell CPT inconclusive, ELG1 DNA repair 10µM (no result: IL-1B inflam inh)
O=C(Nc1ccc2c(c1)OCO2)C1Cc2c(-c3ccncc3)ccnc2O1 (stereo unspecified)	TDP1 cell noCPT inconclusive (no result: Gal4-VP16 FLuc, ELG1 DNA repair, RORgamma inh)
Cc1cc(C)c(Cn2cnc3ccccc32)c(C)c1	IL-1B inflam inh inconclusive, RORgamma inh 5.6µM
CC(C)(C)C1CCC2(CC1)NC(=S)N(c1ccccc1)N2 (stereo unspecified)	Gal4-VP16 FLuc 16µM, TDP1 cell noCPT inconclusive, TDP1 cell CPT inconclusive, ELG1 DNA repair inconclusive, RORgamma inh 10µM
Cc1ccc(N=Cc2c(O)n(-c3cc(Cl)ccc3N3CCOCC3)c(=O)c3ccccc23)cc1C	TDP1 cell noCPT 6.5µM, IL-1B inflam inh inconclusive, TDP1 cell CPT 7.3µM, ELG1 DNA repair inconclusive
